# Hits are enriched below; roughly 1.6% of the tested compounds scored in any of these assays.
# KCNQ2 block: blocks the rat KCNQ2 potassium channel | O88943 | CHO-K1 KCNQ2, FluxOR thallium flux, 20 min; hits give low values | B-score at 10 µM | 310,000 tested, 1.1% active | AID 2156;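 active = fluorescence ratio B-score at most minus 3 library SDs, with starting brightness B-score within 2 library SDs, cut at about -5.5 in these data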
# KCNQ2 enhance: KCNQ2 (rat) channel potentiation; O88943; B-score at 10 µM; CHO-K1 KCNQ2, FluxOR thallium flux fluorescence; hits give high values; 310,000 tested, 0.54% active;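 active = fluorescence ratio B-score at least 3 SD of library B-scores, with initial fluorescence B-score within 3 of them, cut at about 5.3 in these data; same plate scores as AID 2156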;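 note: B-score of peak minus minimum over baseline fluorescence ratio after K+ and Tl+ stimulus; positive B-score means potentiation of KCNQ2 with more thallium influx and brighter signal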
# KCNQ2 inh conf: rat KCNQ2 channel inhibition, confirmatory screen. activity change, negative = inhibition, % at 10 µM. KCNQ2-expressing cells, thallium flux; hits give low values. 1,000 tested, 57% active. shares compounds with KCNQ2 block
# KCNQ1 spec: selectivity of KCNQ2 inhibitors against human KCNQ1. shares compounds with KCNQ2 block. KCNQ1-expressing cells, FluxOR thallium flux fluorescence; hits give low values. activity change, negative = inhibition, % at 10 µM. 1,000 tested, 15% active;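 active = activity change at least 3 SD of negative controls below their mean in both duplicate wells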;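 note: CHO cells stably transfected with KCNQ1 and depolarized by potassium stimulus; peak minus minimum fluorescence over baseline after thallium addition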
# Target sequence (P51787 whole entry, looked up): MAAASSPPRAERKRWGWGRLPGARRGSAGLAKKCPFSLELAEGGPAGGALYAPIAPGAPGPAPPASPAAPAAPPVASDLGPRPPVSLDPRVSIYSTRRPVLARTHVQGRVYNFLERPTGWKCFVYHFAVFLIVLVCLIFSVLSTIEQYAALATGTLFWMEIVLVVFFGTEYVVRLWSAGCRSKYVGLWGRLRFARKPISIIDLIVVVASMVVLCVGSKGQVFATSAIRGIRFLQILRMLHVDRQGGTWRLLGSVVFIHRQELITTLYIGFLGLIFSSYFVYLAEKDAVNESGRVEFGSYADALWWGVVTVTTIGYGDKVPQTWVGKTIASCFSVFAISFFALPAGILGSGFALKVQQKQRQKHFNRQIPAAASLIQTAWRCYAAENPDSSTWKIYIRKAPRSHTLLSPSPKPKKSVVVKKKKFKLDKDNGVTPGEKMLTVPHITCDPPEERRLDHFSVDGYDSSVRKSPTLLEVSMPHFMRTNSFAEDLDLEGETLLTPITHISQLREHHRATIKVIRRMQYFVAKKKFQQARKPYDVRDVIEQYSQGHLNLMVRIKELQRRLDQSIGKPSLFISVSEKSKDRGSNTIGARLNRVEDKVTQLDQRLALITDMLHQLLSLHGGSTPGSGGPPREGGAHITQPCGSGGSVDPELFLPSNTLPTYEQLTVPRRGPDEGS
# CHO parental ctr: KCNQ2 inhibitor counter-screen hit in parental CHO cells; shares compounds with KCNQ2 block; thallium flux counter-screen; hits give low values; activity change, % at 10 µM; 1,000 tested, 14% active; AID 493029
# KCNQ2 inh confirm: rat KCNQ2 inhibition confirmed by electrophysiology | AID 588531 | shares compounds with KCNQ2 block | KCNQ2-expressing cells, automated patch clamp current | 550 tested, 49% active | calls only at 10 µM
# Numbers stand for hits; – = inactive; · = no result shown; + = active, no number. Unless noted, the rule behind the calls is not given here.
SMILES,KCNQ2 block,KCNQ2 enhance,KCNQ2 inh conf,KCNQ1 spec,CHO parental ctr,others
COc1ccc(CNC(c2ccccc2)c2ccc(Cl)cc2)cc1 (configuration not stated),-8.8,–,–,–,–,
CCCN(CC(=O)Nc1ccccc1OC)C(=O)c1cc(-c2cccs2)nn1-c1ccccc1,-9.3,–,-32%,–,–,KCNQ2 inh confirm=+
O=C(NCCC1=CCCCC1)c1ccc(CN2CCOCC2)cc1,–,–,·,·,·,
O=C(Oc1coc(CSc2ncccn2)cc1=O)c1cccc([N+](=O)[O-])c1,–,–,·,·,·,
O=C(CNC(=O)Cc1cccc2ccccc12)NCc1ccccc1F,–,·,·,·,·,
CC(=O)c1cccc(NC(=O)Nc2ccc3c(c2)N(C)C(=O)CS3)c1,-8.48,–,-44.0%,-34.5%,-29.0%,KCNQ2 inh confirm=–
COc1ccc(CN=CC2=C(O)CC(C)(C)CC2=O)cc1,–,–,·,·,·,
COc1ccc(CN(C)C(=O)C(Cc2ccccc2)NC(=O)c2ccccc2)c(OC)c1 (configuration not stated),-6.69,–,-33.0%,–,–,KCNQ2 inh confirm=+
Cc1ccccc1CC1(CO)CCCN(C(=O)c2cccc(Cl)c2)C1 (configuration not stated),-6.8,–,-27%,–,–,KCNQ2 inh confirm=–
CCO/C=C1/C(=O)N(CC)c2ccccc21,–,·,·,·,·,
CCN1CCN(S(=O)(=O)c2ccc(Cl)c(C(=O)Nc3cc(Cl)ccc3N3CCOCC3)c2)CC1,-6.72,–,–,–,–,
Cc1ccccc1CSc1nnc(-c2cccs2)n1Cc1ccco1,-9.9,–,–,–,–,
Cc1ccccc1NC(=O)c1sc(Cl)nc1-c1ccccc1,-8.7,–,–,–,–,
OC(CNCc1ccc(F)cc1)(c1ccc(F)cc1)c1ccc(F)cc1,–,·,·,·,·,
O=C(O)c1cc(NN=C2CCN(Cc3ccccc3)CC2)ccc1Cl,–,·,·,·,·,
COc1ccc(NC(=S)Nc2cccc(Cl)c2)cc1OC,–,·,·,·,·,
CCOc1ccc(N(C(=O)/C=C/C(=O)Nc2cc(C)on2)C(C(=O)NC2CCCC2)c2ccccc2C)cc1 (configuration not stated),–,·,·,·,·,
COc1ccc(CCNC(=O)CSc2n[nH]c(C)c2[N+](=O)[O-])cc1OC,–,·,·,·,·,
Cc1ccc(F)c([C@H]2C3C=CCC(c4ccccc4)C3C(=O)N2Cc2ccccc2)c1 (some centres not stated),–,·,·,·,·,
O=C(Nc1cccc(Cl)c1)C1CC1c1ccccc1 (configuration not stated),–,–,·,·,·,
CCN(CC)S(=O)(=O)c1ccc(N2CCOCC2)c(NC(=O)c2ccccc2)c1,–,·,·,·,·,
O=C(NNC(=O)c1cc(-c2cccnc2)nc2ccccc12)Nc1ccc(Cl)cc1,-9.76,–,-27.0%,–,–,KCNQ2 inh confirm=–
Cc1ccccc1NC(=O)c1ccccc1N(C)S(=O)(=O)c1ccccc1,-7.63,–,-20.5%,–,–,KCNQ2 inh confirm=+
CCn1c(COc2ccc(OC)cc2)nc2ccccc21,–,·,·,·,·,
Cc1ccccc1OCC(=O)Nc1cccc(Cl)c1C,–,–,·,·,·,
SMILES,KCNQ2 block,KCNQ2 enhance,KCNQ2 inh conf,KCNQ1 spec,CHO parental ctr,others
CCN(CC)S(=O)(=O)c1cccc(C(=O)N[C@H](C(=O)OCC(=O)NC(=O)NC)C(C)C)c1,–,·,·,·,·,
CCC(C(=O)OCC(=O)Nc1cccc(OC)c1)c1ccccc1 (configuration not stated),–,·,·,·,·,
CC1CCN(C(=O)/C(=C/c2ccccc2Cl)c2ccccc2)CC1,-7.5,–,-32%,–,–,KCNQ2 inh confirm=–
O=C(C(=O)N1CCN(c2ccc(F)cc2)CC1)c1cn(CC(=O)N2CCOCC2)c2ccccc12,–,·,·,·,·,
O=C(OCC(=O)N(CCc1ccccc1)Cc1ccccc1)c1ccccc1O,-7.17,–,–,–,–,
N#Cc1cc(-c2ccccc2)cnc1Sc1ccc(Cl)cc1,-6.81,–,–,–,–,
O=Nc1c(O)n(Cc2c(Cl)cccc2Cl)c2ccccc12,–,–,·,·,·,
CCN(CC(=O)NCc1cccs1)C(=O)c1cccc(S(=O)(=O)NC)c1,–,·,·,·,·,
Cc1ccccc1OCC(=O)N1N=C(C(F)(F)F)CC1(O)C(C)(C)C (configuration not stated),-8.15,–,–,–,–,
Cc1ccc(NC(=O)c2cc(C)nc3ccccc23)c(Br)c1,-6.7,–,–,–,–,
O=S1(=O)NC2c3ccccc3CC2O1 (configuration not stated),–,–,·,·,·,
CCOc1ccc2[nH]c(SCC(=O)OC)c([N+](=O)[O-])c2c1,–,·,·,·,·,
CCn1c(=O)c([N+](=O)[O-])c(NCCN(C)C)c2ccccc21,–,·,·,·,·,
C=CCn1c(/N=C/c2ccc(N(C)C)cc2)nc2ccccc21,-7.27,–,–,–,–,
Cc1cc(Cl)c(S(N)(=O)=O)cc1OCC(=O)NC1CCCCC1,–,·,·,·,·,
CCN1CCc2nc3ccccc3c(C(=O)Nc3ccc(NC(C)=O)cc3)c2C1,–,–,·,·,·,
Cc1ccc(C(CCN(Cc2ccccc2)C(=O)c2ccco2)c2ccco2)cc1 (configuration not stated),-8,–,-27%,–,–,KCNQ2 inh confirm=–
Cc1ccc(COc2ccc(/C=N/O)cc2)cc1,–,·,·,·,·,
COc1ccc(NC(=O)Nc2ccncc2)c(OC)c1,–,–,·,·,·,
CC(C)c1nc(CNC(=O)CCc2nnc(-c3ccsc3)o2)cs1,–,–,·,·,·,
CCOC(=O)c1c(NC(=O)CN2CCCc3ccccc32)sc(C)c1C,–,·,·,·,·,
COc1ccc(C(C[N+](=O)[O-])c2c(C)[nH]n(-c3ccccc3)c2=O)cc1 (configuration not stated),-7,–,-26%,–,–,KCNQ2 inh confirm=–
COc1ccccc1/C=C/C(=O)OCC(=O)Nc1ccccc1Sc1ccccc1,-6.8,–,-30%,–,–,KCNQ2 inh confirm=–
CN1CCN(CCCCOc2ccccc2C=O)CC1,–,·,·,·,·,
O=C1c2oc3ccc(Cl)cc3c(=O)c2C(c2cccc(Br)c2)N1CCO (configuration not stated),-11,–,–,–,–,
SMILES,KCNQ2 block,KCNQ2 enhance,KCNQ2 inh conf,KCNQ1 spec,CHO parental ctr,others
Cn1cnc([N+](=O)[O-])c1SCC(O)CCl (configuration not stated),–,–,·,·,·,
CN(C)c1ccc(C(=O)NNC(=O)Nc2ccccc2)cc1,–,–,·,·,·,
O=C(N/N=C/c1ccc(-c2ccc(Br)cc2)o1)c1ccc2c(c1)OCO2,–,·,·,·,·,
Cc1nc2c(c(=O)c3ccccc3n2C)c(=O)n1C1CCCCCC1,–,–,·,·,·,
COc1ccc(-c2cc(C(=O)NNC(=O)c3csc(N4CCOCC4)n3)c3ccccc3n2)cc1OC,–,–,·,·,·,
O=C(c1ccc2ccccc2c1)N1CCN(c2ccc([N+](=O)[O-])c(N3CCOCC3)c2)CC1,–,·,·,·,·,
O=C(NCc1cccnc1)c1sc2ccccc2c1Cl,–,·,·,·,·,
CCOC(=O)C(CC)Sc1cc(C)nc2ccc(OC)cc12 (configuration not stated),–,·,·,·,·,
CCc1ccc(NC(=O)CSc2nnc(-c3ccco3)o2)cc1,–,–,·,·,·,
CCOc1ccc(Nc2nc(NCC3CCCO3)c3ccccc3n2)cc1 (configuration not stated),-6.71,–,–,–,–,
CCOc1ccccc1OCC(=O)NCc1ccco1,–,·,·,·,·,
Cc1cc(C)c(NC(=O)CCCC(=O)O)c(Cl)c1,–,·,·,·,·,
CCCN(CCC)C(=O)Cc1coc2ccc3ccccc3c12,-7.3,–,–,–,–,
COc1ccc(/C=N/NC(=O)c2cccnc2)cc1,–,·,·,·,·,
COc1cc(C(=O)COC(=O)C2CCN(c3ccc(C(F)(F)F)cn3)CC2)ccc1OC(F)F,-9.92,–,–,–,–,
O=C(Nc1ccccc1)c1cc(S(=O)(=O)N2CCSCC2)ccc1Cl,–,·,·,·,·,

# Source: PubChem
